Laboratory results reported in PubChem BioAssay AID720711 (National Center for Advancing Translational Sciences (NCATS), 2013).
In all, about 360,000 compounds went through this assay and about 290 (0.081%) were called active. The full list was thinned out, with actives kept by preference. Values without a mark were called inactive. Calls follow the shape of the dose curve; as a rule, active = well fitted activation curve with a large enough effect; inconclusive = small, poorly fitted or top-dose-only effect; inactive = no such curve, though single readings can be large or run the other way.

Molecular target: Rap guanine nucleotide exchange factor 4 (Homo sapiens) (UniProt Q8WZA2)
Sequence (Q8WZA2 whole entry, looked up): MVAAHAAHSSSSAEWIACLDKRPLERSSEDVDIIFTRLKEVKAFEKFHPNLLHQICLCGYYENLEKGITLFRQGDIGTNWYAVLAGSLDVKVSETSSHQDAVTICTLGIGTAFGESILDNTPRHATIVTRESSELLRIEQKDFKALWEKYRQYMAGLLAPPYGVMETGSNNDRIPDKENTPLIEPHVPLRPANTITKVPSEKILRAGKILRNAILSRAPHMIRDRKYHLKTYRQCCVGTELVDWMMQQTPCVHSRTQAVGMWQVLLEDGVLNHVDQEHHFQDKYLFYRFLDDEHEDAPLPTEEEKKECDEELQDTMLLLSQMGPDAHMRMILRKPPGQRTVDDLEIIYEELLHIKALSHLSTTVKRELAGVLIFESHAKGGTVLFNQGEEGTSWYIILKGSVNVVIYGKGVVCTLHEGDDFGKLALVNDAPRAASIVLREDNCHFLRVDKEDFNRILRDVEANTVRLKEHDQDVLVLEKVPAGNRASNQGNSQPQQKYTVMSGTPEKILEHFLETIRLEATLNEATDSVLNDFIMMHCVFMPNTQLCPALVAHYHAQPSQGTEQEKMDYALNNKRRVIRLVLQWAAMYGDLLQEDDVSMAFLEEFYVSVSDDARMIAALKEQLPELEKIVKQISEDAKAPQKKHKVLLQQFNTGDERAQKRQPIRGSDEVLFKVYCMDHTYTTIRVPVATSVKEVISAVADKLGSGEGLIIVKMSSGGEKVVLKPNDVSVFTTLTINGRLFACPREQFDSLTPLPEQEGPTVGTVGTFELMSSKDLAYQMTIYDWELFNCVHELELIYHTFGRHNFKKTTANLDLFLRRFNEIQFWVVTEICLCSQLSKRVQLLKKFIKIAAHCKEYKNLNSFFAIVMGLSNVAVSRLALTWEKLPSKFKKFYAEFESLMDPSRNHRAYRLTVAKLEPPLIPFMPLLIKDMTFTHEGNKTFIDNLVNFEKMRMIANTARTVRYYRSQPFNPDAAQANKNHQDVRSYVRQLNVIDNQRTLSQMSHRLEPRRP
Assay: qHTS for Agonist of cAMP-regulated guanine nucleotide exchange factor 4 (EPAC2): primary screen; also: nearly all actives have a fitted effect of over 50% in size
Conditions: biochemical qHTS; Potency: EPAC2 activation; series mostly up to 154 µM; activation: at the top concentration
Text: In multi-cellular eukaryotic organisms, the effects of cAMP are transduced by two ubiquitously-expressed intracellular cAMP receptors, the classic protein kinase A/cAMP-dependent protein kinase (PKA/cAPK) and the more recently discovered exchange protein directly activated by cAMP/cAMP-regulated guanine nucleotide exchange factor (EPAC/cAMP-GEF). Both PKA and EPAC are ubiquitously expressed in all tissues, and an increase in intracellular cAMP levels will lead to the activation of both PKA and EPAC. Therefore, careful dissections of the individual role and relative contribution of EPAC and PKA within the overall cAMP signaling in various model systems are critical for further elucidating the mechanism of cAMP signaling. To date no EPAC-specific antagonists and agonist, as well as isoform-specific agonists have been reported, and developing EPAC-specific pharmacological probes to determine the physiological functions that EPAC play in the overall cAMP-mediated signaling remains a major challenge within the research field. Furthermore, identified regulators of EPAC may lead to new mechanism-based therapeutic strategies specifically targeting the EPAC / cAMP-signaling components as EPAC has been implicated to play important roles in major human pathological conditions such as diabetes, heart disease, and cancer.
This qHTS will be used to screen the Molecular Libraries Small Molecule Repository (MLSMR) as a concentration-titration series using the NCGC unique quantitative screening (qHTS) platform to find activators for EPAC2. In addition, this assay will also be used as a counterscreen for the EPAC1 qHTS. This fluorescent based assay is developed and validated for EPAC2 that measures exchange using EPAC effector Rap1 complex with BODIPY-GDP, a GDP analog with a tethered fluorophores. Activators are identified by monitoring the change in fluorescence signal as the exchanged free BODIPY-GDP has a reduced fluorescence compared to Rap1-bound BODIPY-GDP. […] in signal (activation) is the desired outcome for the EPAC2 agonist while no activity in this assay is desired for the EPAC1 agonist counterscreen.
[1] de Rooij, J., Zwartkruis, F. J., Verheijen, M. H., Cool, R. H., Nijman, S. M., Wittinghofer, A., and Bos, J.L. (1998) Nature 396, 474-477
[2] Kawasaki, H., Springett, G. M., Mochizuki, N., Toki, S., Nakaya, M., Matsuda, M., Housman, D. E., and Graybiel, A. M. (1998) Science 282, 2275-2279
NIH Chemical Genomics Center [NCGC]
NIH Molecular Libraries Probe Centers Network [MLPCN]
Assay Submitter (PI): Xiaodong Cheng, The University of Texas, Medical Branch
Briefly, three uL of reagents (100 nM EPAC2, 250 nM RAP1B-BODIPY-GDP, 50 uM GDP) were dispensed into a 1536-well Greiner black solid-bottom medium binding assay plate. Controls and test compounds (23 nL) were transferred to the plate via a Kalypsys pin tool equipped with a 1536-pin array. The plates were centrifuged at 1,000 rpm for 15 seconds followed by 5 minute incubation at room temperature. The assay plates were read at 5 minute intervals for 30 minutes in the ViewLux plate reader using 480nm excitation and 540nm emission filters. The results were normalized to the agonist positive control of 6.5 mM cAMP.
Potency is read from the fitted curve at half-maximal effect.

| Structure (SMILES) | activation | Potency |
| --- | --- | --- |
| COc1ccc(NS(=O)(=O)c2cc(NC(=O)CC(=O)c3ccc([N+](=O)[O-])cc3)ccc2C)cc1 | -1.43% | – |
| O=[N+]([O-])c1ccc(CN2CC(N3CCC(c4ccccc4)CC3)CS2(=O)=O)cc1 (configuration not stated) | 12.6% | – |
| Cc1ccc(S(=O)(=O)CCC(=O)OCc2ccccc2)cc1 | 7.04% | – |
| O=C(O)C1OC(C(=O)O)C2C1C(F)(F)C2(F)F (configuration not stated) | 7.38% | – |
| Cc1nc2ccc(S(=O)(=O)N(C)CC(=O)NC(C)c3ccccc3)cc2s1 (configuration not stated) | -5.42% | – |
| CN(CCOc1ccc(Br)cc1)CC(=O)Nc1cccc(S(=O)(=O)NC2=NCCC2)c1 | 8.89% | – |
| CCCOc1ccc(Cc2c(Cl)nc(SC)nc2NC)cc1 | 14.3% | – |
| Cn1c(=O)c2c(nc(N3CCCCCC3)n2CC(O)COc2ccc(Cl)cc2)n(C)c1=O (configuration not stated) | -12.2% | – |
| CCN(CC(=O)Nc1cccc(S(N)(=O)=O)c1)Cc1nc2ccccc2c(=O)[nH]1 | 5.9% | – |
| CCCCN1C(=O)C(CC(=O)NC(c2ccccc2)c2ccccc2)CC(C(=O)N2CCOCC2)=C1C (configuration not stated) | 5.77% | – |
| c1ccc(C[C@H]2CNCCN2CCC23CC4CC(CC(C4)C2)C3)cc1 | 8.44% | – |
| COc1ccc(-c2onc3ccc(C(C)=O)cc23)cc1 | – | 50.1 µM (active) |
| Cc1sc2ncn(CC(=O)NCCCC(=O)N3CCN(c4ccccc4F)CC3)c(=O)c2c1C | 10.3% | – |
| O=C1CCc2cc(S(=O)(=O)N3CCC(C(=O)NCc4ccccc4Cl)CC3)ccc2N1 | -0.988% | – |
| Cc1cc2c(cc1C)NC(c1ccccn1)C1=C(CC(C)(C)CC1=O)N2 (configuration not stated) | 0% [at 15.6 µM, 100% = 6.5 mM cAMP response] | – |
| Cc1ccc(CNC(=O)c2cccc3c2C(=O)c2ccc(N4CCC(C)CC4)cc2S3(=O)=O)cc1 | – | 89.1 µM (active) |
| COc1ccc(NC(=O)N(C)C[C@H]2Oc3ncc(C#C[C@@H](C)O)cc3C(=O)N([C@H](C)CO)C[C@H]2C)cc1 | 6.02% | – |
| O=C(Cn1nnc2ccccc2c1=O)NCc1ccc(Cl)cc1 | 6.7% | – |
| Cc1cc(C)c(S(=O)(=O)N2C=CC(C(F)(F)F)=NCC2)c(C)c1 | 6.38% | – |
| CC1CCC(CN2CCN=C2N(C)C)CC1 (configuration not stated) | 12.7% | – |
| Cc1oc(C)c(C(=O)NCCCC(=O)O)c1C(=O)NCCCC(=O)O | 3.93% | – |

| Structure (SMILES) | activation | Potency |
| --- | --- | --- |
| COc1cc(-c2nnn(CC(=O)NCc3ccccc3)n2)cc(OC)c1OC | -6.33% | – |
| CCN=C1S/C(=C\c2cc(Br)ccc2OCC(=O)OCC)C(=O)N1CC | -3.99% | – |
| COc1ccc(CNC(=O)C[C@H]2C[C@H](C(=O)N3CCOCC3)[C@@]3(CCC4CCCC4)c4[nH]c5ccc(Cl)cc5c4CCN3C2=O)cc1OC | -2.39% | – |
| O=C(CNC(=O)c1ccccc1F)OCC(=O)c1c[nH]c2ccccc12 | -5.16% | – |
| CCC1C(C#N)=C(SC)NC2=C1C(=O)CC(C)(C)C2 (configuration not stated) | -8.31% | – |
| O=C(COC(=O)c1c(Cl)cccc1Cl)Nc1cccc(S(=O)(=O)NC2=NCCCCC2)c1 | 5.96% | – |
| CN(CCNC(=O)c1cc2c(-c3ccccc3F)nn(C)c2s1)C1CCCCC1 | 12% | – |
| CC(C)(C)NC(=O)Cn1c(SCC(=O)Nc2nccs2)nc2ccccc21 | 2.92% | – |
| COc1ccc(S(=O)(=O)NC(CC(=O)NCc2ccccc2OC)c2ccco2)cc1 (configuration not stated) | -3.25% | – |
| CCN(C(=O)C1CCCN(c2nc(-c3ccc(OC)cc3)no2)C1)c1ccc(OC)cc1 (configuration not stated) | 13.2% | – |
| CC(=O)[C@@]12O[C@@H]1C[C@H]1[C@@H]3CC[C@H]4C[C@@H](O)CC[C@]4(C)[C@H]3CC[C@@]12C | 7.28% | – |
| CC(C(=O)NC1CCCC1)N(c1ccc(Oc2ccccc2)cc1)S(C)(=O)=O (configuration not stated) | 9.13% | – |
| O=S(=O)(NCc1ccccc1Cl)c1cnc[nH]1 | -3.43% | – |
| CC(C)N1C(=S)SC(C)(C)C1n1oc(=O)n(-c2ccc(Cl)c(Cl)c2)c1=O (configuration not stated) | 16.2% | – |
| O=C(Nc1ccc2c(c1)C(=O)OC2)Nc1cccc2ccccc12 | 11.6% | – |
| O=C(CCc1ccccc1)Nc1ccnn1C1CCN(Cc2ccc(OCCO)cc2)CC1 | 4.75% | – |
| CCN(Cc1ccccc1)S(=O)(=O)c1cc(C(=O)O)ccc1OC | 4.83% | – |
| CCOc1ccccc1Nc1nnc(SCC(=O)NCC2CCCO2)s1 (configuration not stated) | -2.02% | – |
| CCc1nn(CCCC(=O)NCc2ccc(C)cc2)c(=O)c2cc3occc3n12 | 2.33% | – |
| CCc1nc2sc3c(Cl)ncnc3c2c2c1CCCC2 | 10.5% | – |
| COC(=O)c1ccc([C@@H](O)[C@H](C)C(=O)CC(=O)OC(C)(C)C)cc1 | 7.76% | – |

| Structure (SMILES) | activation | Potency |
| --- | --- | --- |
| CC1Cc2ccccc2N1S(=O)(=O)c1c(N)n(C)c(=O)n(C)c1=O (configuration not stated) | 2% | – |
| NC(=O)c1ccccc1N=Cc1ccc2ccccc2c1 | -7.1% | – |
| COC(C(=O)NCc1ccccc1C)c1ccccc1 (configuration not stated) | -2.29% | – |
| CC(Oc1ccc(Br)cc1)C(=O)NCC(c1ccco1)N1CCCCC1 (configuration not stated) | 14.4% | – |
| Cc1cccc(-c2c(NC(=O)c3ccco3)oc3ccc(Cl)cc3c2=O)c1 | 6.33% | – |
| CN(CCc1ccccn1)C(=O)c1ccc(OC2CCN(CCc3ccccc3)CC2)cc1 | -1.49% | – |
| CCOC(=O)c1ccccc1NC(=O)c1c(N)n(C)c(=O)[nH]c1=O | 19.8% | – |
| COc1cc(C(=O)NCC(=O)NCCSc2ccc(Br)cc2)cc(OC)c1OC | 1.02% | – |
| Cc1cc(C)c2oc(C(=O)Nc3ccc(S(=O)(=O)Nc4nccc(C)n4)cc3)cc(=O)c2c1 | -3.06% | – |
| CC(C)(C)[C@H]1C=C(C(=O)NCc2ccccc2)O[C@@H](OCc2ccc(CO)cc2)C1 | 9.55% | – |
| CCN(CC)CCCC(C)n1c2nc(=O)[nH]c(=O)c-2nc2cc(Cl)ccc21 (configuration not stated) | – | 100 µM (active) |
| Cc1cc(Cl)c2oc(C(=O)N3CCC(O)(c4ccccc4)CC3)c(C)c2c1 | 3.33% | – |
| CC12c3ccccc3C(c3ccccc31)C1C(=O)N(Cc3cccnc3)C(=O)C12 (configuration not stated) | 7.76% | – |
| Cc1ccc(C(CNC(=O)Nc2ccccc2)N2CCN(C)CC2)cc1 (configuration not stated) | 6.7% | – |
| Cc1cccc(OCc2nnc(SCc3nc4cc(C(F)(F)F)ccc4c(=O)[nH]3)o2)c1 | -6.74% | – |
| COc1ccc(N2C(=O)NC(NS(=O)(=O)c3ccc(Cl)cc3)(C(F)(F)F)C2=O)cc1 (configuration not stated) | 10.6% | – |
| Cc1ccc2c(CC(=O)NCc3cccs3)coc2c1 | 3.95% | – |
| Cc1nc(N)sc1-c1ccccc1 | 2.75% | – |
| CCN(CC)c1ccc2oc(=O)c(C)nc2c1 | – | 100 µM (active) |
| CCn1cc(NC(=O)Nc2ccc(OC)c(OC)c2)c(C(N)=O)n1 | -3.89% | – |
